The record followed here is PubChem BioAssay AID463173 (ICCB-Longwood Screening Facility, Harvard Medical School, 2010).

SMILES strings stand for the structures. Screen size: about 52,000 compounds; about 1,700 (3.3%) were called active. This is one part of a sample in which actives are shown more often than they occur. Unmarked numbers belong to inactive results. No stated cut-off is given here; in the data, active means survival mostly below about 52% (no sharp cut-off); inactive means mostly above about 56%.

This assay relates to Wild type. As to the kind of experiment: growth inhibition of S. aureus wild type versus tarO mutant, primary screen, teichoic acid synthesis inhibitors, RN4220, OD600 (AID 463173). To be noted: S. aureus RN4220 wild type/DeltatarO growth, OD600, 18 h, stronger effect = lower value, screened at 18.75 µg/mL (by protocol).
In the case of `Cc1oc(-c2cccc(Cl)c2)nc1CN1CCC(C(=O)NC(C)C)CC1`, the survival was 92%.
Regarding `CCOC(=O)CSc1nnc(-c2ccc(OC)cc2)o1`, the survival was 72%.
Under `COc1cc(OC)c(NC(=O)c2cnn(-c3ccccc3)c2-n2cccc2)cc1Cl` stands 80%; under `COCCCNC(=O)C1CCN(c2nn3cc(-c4ccc(F)cc4)nc3s2)CC1`, 88%; under `CCOC(=O)c1cc(-c2ccccc2)n(CC(=O)Nc2cc(Cl)c(OC)cc2OC)c1C`, 128%.
As for `CCCOc1ccc(C2C(=O)N(C3CCCCCC3)CC(=O)N2Cc2ccccc2OC)cc1OC` (centres undefined), the figure is 87%; as for `N=c1nc(SCCC(=O)O)ss1`, 112%.
Under `Cc1c(Cl)cccc1NC(=O)Nc1ccc2snnc2c1` stands 24% (active); under `COc1cccc(CNC(=O)c2ccc3c(c2)N(C)C(=O)C2CCCCN32)c1` (centres undefined), 68%; under `Cc1ccc(NS(=O)(=O)c2ccc(-c3cc(C)no3)cc2)c(C)c1`, 101%.
As for `CCOC(=O)CCNC(=O)N1CCN(S(=O)(=O)c2ccc3c(ccn3C)c2)CC1`, the survival was 113%.
In the case of `Cc1ccccc1CS(=O)(=O)Cc1ccc(C(=O)NCCc2ccc(Cl)cc2)o1`, the survival is 88%.
Consider `CC(=O)c1cccc(NC(=O)Cn2c(=O)c(CNc3ccc(C)cc3)cc3cc4c(cc32)OCCO4)c1`, for which the survival is 77%.
Under `COc1ccc(NC(=O)NC(C)c2c(-n3cccc3)sc(C)c2C)cc1OC` (centres undefined) stands 76%; under `COc1ccc2c(CNCCc3cccs3)c(C(=O)O)n(Cc3ccc(F)cc3Cl)c2c1`, 115%; under `COc1cc(OC)c(NS(=O)(=O)c2c(C(=O)N3CCCCCC3)c(C)n(C)c2C)cc1Cl`, 54%.
As for `CCC(C(=O)NC1CCCCC1)n1c(SCc2cccc(F)c2)nc2ccncc21` (centres undefined), the survival was 124%.
Regarding `COc1ccc(CCNC(=O)CSc2nc3ccccc3nc2Cc2ccc(Cl)cc2)cc1OC`, the survival is 10% (active).
As for `Cc1cc(=O)n2nc(N(C)CC(=O)NCc3ccc(Cl)cc3)sc2n1`, the figure is 85%; as for `CC(=O)C1=C(c2ccc(Cl)cc2)N(C(C)=O)n2c(nnc2C2CCCCC2)S1`, 85%; as for `O=C(Nc1ccc(F)cc1)Nc1ccc2snnc2c1`, 45%.
Under `CC(C)(C)OC(=O)N1CCC(c2c(C(=O)NCc3cccc(Cl)c3)cnn2-c2ccc(F)cc2)CC1` stands 78%; under `O=C(NCCc1ccc(Cl)cc1)C(=O)NCC(c1ccco1)S(=O)(=O)c1cccs1` (centres undefined), -3% (active).
Turning to `COc1ccc(C2C=C(c3ccccc3)Nc3nc(NS(=O)(=O)c4ccccc4)nn32)cc1` (centres undefined), the survival was 29%.
As for `Cc1ccccc1OC(=O)c1cc(-c2ccc3c(c2)OCCO3)on1`, the figure is -6% (active); as for `Oc1ccc(NCc2ccccc2OCc2ccc(Cl)cc2)cc1`, 72%; as for `CCOC(=O)CSc1nc2cc3c(cc2c(=O)n1CCCC(=O)NCCc1ccc(OC)c(OC)c1)OCO3`, -4% (active).
With `Cc1cc(C)c(Cn2c3ccccc3c3cnn(CC(=O)NC4CCCCCC4)c(=O)c32)c(C)c1`, the survival is 127%.
With `CCCn1cnc2cc(NCc3ccc(OC)cc3OC)ccc21`, the survival is 63%.
In the case of `Cc1ccc(CCNC(=O)Cn2c(-c3cccs3)cc3ccccc32)cc1`, the survival was 119%.
As for `O=C(Cn1cc(S(=O)(=O)Cc2ccccc2Cl)c2ccccc21)NCCc1ccccc1`, the figure is 65%.
As for `CC(C)CN(CC(C)C)c1nc(-c2ccc(Cl)cc2)nc2ccccc12`, the survival is -1% (active).
In the case of `CCN1CCN(CCCNC(=O)c2ccc3c(c2)sc2nc(-c4ccc(OC)cc4)cn23)CC1`, the survival is 82%.
As for `O=S(=O)(Nc1cccc(-c2ccc(N3CCCCCC3)nn2)c1)c1ccc(F)cc1`, the figure is 55%; as for `COc1ccc(C(=O)n2nc(-c3ccc(Cl)cc3)nc2NCc2ccco2)cc1`, 99%.
Under `Cc1ccc(-c2nc(CS(=O)CC(=O)N3CCN(c4cccc(Cl)c4)CC3)c(C)o2)cc1` (centres undefined) stands 5% (active).
Consider `CC(C)CCNC(=O)CN1C(=O)CCn2nc(-c3cn(C)c4ccccc34)cc21`, for which the survival is 87%.
As for `CC(=O)c1cccc(Nc2ccc3cc(S(=O)(=O)N4CCCC4)ccc3n2)c1`, the figure is 73%.
With `O=C1CC(c2ccccc2)Sc2ccccc2N1Cc1ccc(F)cc1` (centres undefined), the survival is 16% (active).
As for `CCCC(=O)C1=C(c2ccc(C)cc2)N(C(=O)CCC)n2cnnc2S1`, the figure is 134%; as for `CC1=C(c2ccc(C)cc2)S(=O)(=O)N(Cc2ccc(C(=O)Nc3ccccc3C)cc2)C1=O`, 78%; as for `O=C(NCCCN1CCCCCC1)c1ccc2c(c1)sc1nc(-c3ccccc3)cn12`, 38%.
Consider `COc1ccccc1CNC(=O)CN1C(=O)c2cccnc2Oc2ccccc21`, for which the survival is 64%.
Under `Cc1c(Cl)cccc1NC(=O)CCS(=O)(=O)c1ccc2c(c1)CC(C)N2C(=O)C1CC1` (centres undefined) stands 85%; under `C=CCc1ccccc1OCc1nc2ccccc2n1CC`, 76%; under `CCSc1nc2ccccc2c(OCc2ccc(Cl)cc2)c1C(=O)OC`, 88%.
As for `COc1ccccc1-c1nnc(SCC(=O)c2ccc(F)cc2)n1-c1ccccc1`, the survival was 0% (active).
As for `Cc1ccc(Cl)cc1N1CCN(C(=O)c2c(C)oc3ncnc(N4CCCCC4)c23)CC1`, the figure is -6% (active).
Turning to `Cc1ccc(C(=O)CC2(O)C(=O)N(Cc3ccccc3)c3ccccc32)c(C)c1` (centres undefined), the survival was 20%.
As for `CCn1c(CN2CCCCC2)nc2cc(NC(=O)COc3ccc(C(C)(C)C)cc3)ccc21`, the figure is 97%; as for `CCc1ccccc1N1CC(c2nc3ccccc3n2CCCOc2ccc(Cl)cc2)CC1=O` (centres undefined), 29%.
Take `CCC(C)NC(=O)Cn1c(=O)n(CC2CCC(C(=O)NC)CC2)c(=O)c2sccc21` (centres undefined): the survival is 70%.
Under `COC(=O)c1c(NC(=O)COc2cc(C)c(Cl)c(C)c2)sc2c1CCCC2` stands 140%.
Under `CCOC(=O)c1cnc2c(C)cc(C)cc2c1NCCc1ccc(OC)c(OC)c1` stands 75%.
Under `COc1ccccc1N1CCN(c2ncnc3c2c(-c2ccccc2)cn3-c2cccc(Cl)c2)CC1` stands 74%.
As for `COc1ccc(Cn2ccc3nc(C)c(C(=O)Nc4ccc(OC)cc4)cc3c2=O)cc1`, the survival is 85%.
As for `COc1ccccc1-c1nc(SCC(=O)c2ccccc2)n[nH]1`, the survival is 77%.
Regarding `COc1ccc(Cl)cc1NC(=O)C1CCN(c2ncnc3c2nc2n3CCCCC2)CC1`, the survival was 82%.
Under `CC(=O)Nc1cccc(NC(=O)c2c(-c3ccccc3)c(-c3ccccc3)nn(C)c2=O)c1` stands 85%.
As for `COc1ccc(-c2nc3cc(C(C)C)ccc3o2)cc1NC(=O)COc1ccc(C)cc1C`, the figure is 59%; as for `CCc1cccc(NC(=O)C2CCN(S(=O)(=O)c3cccc(-c4noc(C)n4)c3)CC2)c1`, 80%.
Under `CC1(C)Cc2nc3sc4c(N5CCOCC5)ncnc4c3cc2CO1` stands 97%; under `Nc1cc(=O)nc(SCC(=O)Nc2ccccc2)n1CCc1ccccc1`, 69%; under `CC1CCCN(C(=O)c2cc3c(Cl)nc4ccccc4c3s2)C1` (centres undefined), -2% (active).
On to `Cc1ccccc1CSc1nc(-c2cccc(F)c2)nc2c1Cc1c(CO)cnc(C)c1O2`, for which the survival is 85%.
`Cc1ccc2c(c1)C(=O)C(=O)N2Cc1ccc(OCCC(C)C)cc1`: the survival is 79%.
As for `Cc1cc(C)c2c(NC(=O)c3ccccc3Cl)c(C(=O)Nc3ccc(C)c(C)c3)sc2n1`, the figure is 64%.
As for `Cc1cc(Br)ccc1NC(=O)c1cc2c(s1)-c1ccccc1SC2`, the figure is 78%.
As for `O=C(c1cnc(N2CCCCC2)c2ccccc12)N1CCN(c2cccc(Cl)c2)CC1`, the figure is 68%; as for `COc1ccc(-c2cc(C(=O)Oc3ccc(Br)cc3)c3ccccc3n2)cc1`, 63%.
On to `Cc1ccc(C(C(=O)NC2CCCCC2)N(C)Cc2ccccc2)cc1` (centres undefined), for which the survival was -1% (active).
As for `CCCc1noc(-c2ccc(NCc3ccccc3OC)c([N+](=O)[O-])c2)n1`, the survival is 79%.
As for `CC(C)Nc1nc(C#N)nc(NC(C)C)n1`, the figure is 130%.
For the molecule `Cc1ccc(NC(=O)CC(C)S(=O)(=O)c2ccc3c(c2)NC(=O)CO3)c(Cl)c1` (centres undefined), the survival was 87%.
As for `CCCCN(CC)CCNC(=O)c1cc2c(-c3ccc(Cl)cc3)nn(C)c2s1`, the survival was 5% (active).
In the case of `CCN(CC)CCCNC(=O)c1nn(-c2ccc(OC)c(Cl)c2)c(=O)c2c1c1ccccc1n2C`, the survival is 80%.
Consider `Cc1ccc(C(=O)CC2(O)C(=O)N(CCc3ccccc3)c3ccc(Br)cc32)cc1` (centres undefined), for which the survival is 24%.
For the molecule `CCc1nc2ccccc2n1CCCCOc1ccc(Cl)cc1`, the survival was 2% (active).
Take `Cc1cccc2nc(-c3ccccn3)c(Nc3ccccc3)n12`: the survival was 21% (active).
As for `Cn1c(=O)oc2cc(S(=O)(=O)CCC(=O)NCc3ccc(Cl)cc3)ccc21`, the figure is 74%; as for `COc1cc(Cl)c(NC(=O)CN(C)S(=O)(=O)c2ccc3c(c2)CCCC(=O)N3)c(OC)c1`, 59%; as for `CCCc1nn2c(=O)cc(COC(=O)c3ccc(NC(=O)COc4ccccc4F)cc3)nc2s1`, 121%.
As for `CCOCCc1nn2c(=O)cc(COC(=O)c3cccc(C)c3)nc2s1`, the figure is -6% (active); as for `Cc1ccc(NC(=O)N(Cc2c[nH]c3ccccc23)C2CCCCCC2)cc1C`, 54%; as for `CCc1nc2ccccc2n1CCCCOc1ccc(C)cc1`, 1% (active).
Regarding `CCn1c(=O)cc(OCC(=O)N(C)c2cc(Cl)ccc2C)c2ccccc21`, the survival is 62%.
In the case of `Cn1cnnc1SC1CCCCC1NS(=O)(=O)c1ccc(Cl)cc1` (centres undefined), the survival was 103%.
As for `COc1ccc(CNc2nc(-c3ccccc3)nn2S(=O)(=O)c2ccccc2)cc1`, the figure is 4% (active).
Under `Cc1ccc(CNC(=O)c2cc(Sc3ccc(F)cc3F)nc3ccccc23)cc1` stands 94%.
Under `O=C(Nc1cccc2cccnc12)c1cccc2c(Br)cccc12` stands 77%; under `COc1cc2c(cc1NC(=O)C(C)Oc1ccc(Cl)cc1Cl)oc1ccccc12` (centres undefined), 49%; under `Cc1ccc2cccc(NC(=O)C(C)Oc3ccc(C)c(C)c3)c2n1` (centres undefined), 83%.
Take `CCOc1ccc(S(=O)(=O)NCC(c2ccco2)S(=O)(=O)c2ccc(F)cc2)cc1` (centres undefined): the survival is 90%.
As for `CCOC(=O)N1CCC2(CC1)OC(=O)C(C)=C2C(=O)NCc1cccc(OC)c1`, the figure is 131%.
